The text below walks through data of PubChem BioAssay (Tox21).

Values joined by “and” are separate entries in the source; they are usually repeats but may differ in a detail not shown here. Equal values may be shown once. Records with an inconclusive call do not appear. Where a structure was tested more than once in an assay, its records may differ in their call. Active and inactive are the calls of the source. Unless noted, calls come from the whole dose curve; as a rule, active = well fitted curve in the direction sought with a large enough effect in the repeat runs; inconclusive = weak or mixed curves; inactive = no such curve, though single readings can be large; an effect the other way counts as inactive or inconclusive.

The nature of test [1]: qHTS assay to identify small molecule agonists of the vitamin D receptor (VDR) signaling pathway - cell viability counter screen (AID 743224). Note: series mostly up to about 63 µM; nearly all actives have a fitted effect of over 50% in size. Put shortly:
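Here cell health was gauged by luminescent ATP detection (CellTiter-Glo, 30 min RT) in VDR-bla cells that had been incubated with test compounds for 16 h at 37C and 5% CO2.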
(Quantitative high-throughput screening tests each substance at several concentrations.)

A short description of test [2]: qHTS assay to identify small molecule antagonists of the vitamin D receptor (VDR) signaling pathway - cell viability counter screen (AID 743225). Note: nearly all actives have a fitted effect of over 50% in size. Put shortly: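 Compounds were pinned onto VDR-bla HEK 293T cells together with 1-alpha,25-dihydroxyvitamin D3 at 3 nM final. After 16 h at 37C and 5% CO2 plus the reporter readout, cell viability was measured by CellTiter-Glo luminescence (30 min, room temperature).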

Test [3] is described as follows: qHTS assay to identify small molecule agonists of the NFkB signaling pathway (AID 1159509; active = well fitted curve in the direction sought with a large enough effect in the signal ratio in the repeat runs, not every such curve was filed as active; the % refers to the signal ratio; note: series mostly up to about 61 µM). An outline of the steps: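 ME-180 NFkB-bla, 2,000 cells/well, overnight plating; cpd pinned in DMSO, 5 h 37 C; B/G FRET substrate 1.5 h RT; ex 405, em 460/530 nm.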
Test [4] is described as follows: qHTS assay to identify small molecule agonists of the NFkB signaling pathway - cell viability counter screen (AID 1159515; calls by dose curve; note: series mostly up to about 61 µM; nearly all actives have a fitted effect of over 55% in size). An outline of the steps: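 5 hr compound treatment of NFkB-bla ME-180 cells (2,000/well, seeded overnight beforehand), followed by reporter substrate for 1.5 hr. CellTiter-Glo added afterward; luminescence after 30 min RT.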
Test [5] can be described thus: qHTS assay to identify small molecule agonists of the endoplasmic reticulum stress response signaling pathway (AID 1159516; active = well fitted activation curve with a large enough effect in the signal ratio in the repeat runs, not every such curve was filed as active; the % refers to the signal ratio). An outline of the steps: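 Reporter HeLa cells (ESRE-beta-lactamase) underwent 5 hr compound incubation at 37 C and 5% CO2 in quantitative HTS format. Detection followed 2 hr of FRET substrate loading at room temperature.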
Test [6] in a line: qHTS assay to identify small molecule agonists of the endoplasmic reticulum stress response signaling pathway - cell viability counter screen (AID 1159517; calls by dose curve;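 note: HeLa cells carrying an ER stress response element beta-lactamase reporter; series mostly up to about 61 µM; nearly all actives have a fitted effect of over 50% in size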). Put shortly:
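ESRE-bla HeLa cells, 1,500 per well, seeded overnight then treated with compounds for 5 hr at 37 C. After the beta-lactamase read, viability in the same wells is measured by CellTiter-Glo luminescence after 30 min at room temperature.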

A short description of test [7]: qHTS assay to identify small molecule antagonists of the retinoid-related orphan receptor gamma (ROR-gamma) signaling pathway - cell viability counter screen (AID 1159520). Note: nearly all actives have a fitted effect of over 50% in size. Put shortly:
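Tet-on ROR gamma CHO cells were given compounds for 2 hr, then doxycycline hyclate at 1 uM final, and incubated 16 hr at 37 C. Viability was measured as ATP content by CellTiter-Glo luminescence.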

Test [8] has as its target Nuclear receptor ROR-gamma (Homo sapiens) (UniProt P51449). As to the kind of experiment: qHTS assay to identify small molecule antagonists of the retinoid-related orphan receptor gamma (ROR-gamma) signaling pathway (AID 1159521). An outline of the steps:
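Test compounds were applied to Tet-on RORγ CHO cells 2 h ahead of doxycycline hyclate (1 uM final). Luciferase reporter activity was quantified by luminescence after 16 h at 37 C and 5% CO2.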

A short description of test [9]: qHTS assay to identify small molecule agonists of the AP-1 signaling pathway - cell viability counter screen (AID 1159525; calls by dose curve; note: nearly all actives have a fitted effect of over 55% in size). Put shortly: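 AP-1-bla ME-180 cells in Opti-MEM with 0.5% dialyzed FBS, compound exposure 5 h at 37 C in 15-point titration. Viability read in the same wells as ATP content by CellTiter-Glo luminescence, normalised to tetra-n-octylammonium bromide and DMSO controls.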

A short description of test [10]: qHTS assay to identify small molecule agonists of the AP-1 signaling pathway (AID 1159526; calls by dose curve).
The target in test [11] is Retinoic acid receptor RXR-alpha (Homo sapiens) (UniProt P19793). Description: qHTS assay to identify small molecule agonists of the RXR signaling pathway (AID 1159527; calls by dose curve; note: nearly all actives have a fitted effect of over 35% in size). An outline of the steps: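 Using 9-cis retinoic acid as the reference agonist, chemicals were tested in HEK 293T cells […] for 16 hr; substrate loading lasted 2 hr at room temperature.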

The nature of test [12]: qHTS assay to identify small molecule agonists of the RXR signaling pathway - cell viability counter screen (AID 1159529). Note: nearly all actives have a fitted effect of over 50% in size. Note: potency is the fitted concentration of half-maximal effect. Put shortly:
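Compounds dissolved in DMSO were pinned onto HEK 293T cells carrying a beta-lactamase reporter under RXR-alpha control and incubated 16 hr. Cytotoxicity was then quantified by CellTiter-Glo luminescence.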

Test [13] is described as follows: qHTS assay to identify small molecule antagonists of the retinoid acid receptor (RAR) signaling pathway - cell viability counter screen (AID 1159551). Note: nearly all actives have a fitted effect of over 35% in size. Put shortly: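 Seed C3RL4 cells; next day add compound, then retinol to 1 uM final; incubate 6 h at 37 C; add CellTiter-Glo; read luminescence after 30 min at RT.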
A short description of test [14]: qHTS assay to identify small molecule antagonists of the retinoic acid receptor (RAR) signaling pathway (AID 1159552; note: nearly all actives have a fitted effect of over 50% in size). An outline of the steps:
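Test chemicals and DMSO controls were pin-transferred onto C3RL4 cells a day after seeding; retinol (1 uM final) followed at once. Luminescent reporter output was quantified after 6 hr of co-incubation and 30 min with detection reagent.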

Test [15] in a line: qHTS assay to identify small molecule agonists of the retinoic acid receptor (RAR) signaling pathway (AID 1159553). Note: potency is the fitted concentration of half-maximal effect. An outline of the steps: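 Activation of retinol signaling was monitored via a RARE luciferase reporter in C3RL4 cells. After 6 hr compound treatment at 37 C, detection reagent was added for 30 min at room temperature before luminescence reading.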

Chain of Retinoic acid receptor RXR-alpha (Homo sapiens) (P19793 whole entry, looked up): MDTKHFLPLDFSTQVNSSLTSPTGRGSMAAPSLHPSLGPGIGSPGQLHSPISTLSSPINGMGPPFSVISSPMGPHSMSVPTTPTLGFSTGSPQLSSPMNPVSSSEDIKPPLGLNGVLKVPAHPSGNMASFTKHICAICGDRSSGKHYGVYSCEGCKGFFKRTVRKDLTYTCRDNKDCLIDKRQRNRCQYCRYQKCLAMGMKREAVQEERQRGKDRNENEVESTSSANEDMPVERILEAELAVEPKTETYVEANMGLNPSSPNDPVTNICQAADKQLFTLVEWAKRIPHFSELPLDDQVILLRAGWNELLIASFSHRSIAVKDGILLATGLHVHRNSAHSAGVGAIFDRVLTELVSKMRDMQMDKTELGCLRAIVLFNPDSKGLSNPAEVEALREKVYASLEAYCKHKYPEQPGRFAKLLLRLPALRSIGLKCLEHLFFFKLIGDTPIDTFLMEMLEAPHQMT

As for `O=Nc1ccc(O)cc1`, the Potency entry in test [1], in test [2], in [6], in test [7], in test [8] and in [9] was “inactive” throughout. For the same compound, the Potency result in test [10], in test [11], in [12], in test [13], in [14] and in [15] was “inactive” in each case. Moreover, the result in test [3], in test [4] and in test [5] was inactive.

For `Nc1cc(-c2ccncc2)c[nH]c1=O`, the Potency result in test [1], in test [2], in test [6], in [7], in [8] and in test [9] was “inactive” in each case. Further, the Potency entry in [10], in [11], in test [12], in test [13], in test [14] and in [15] was “inactive” throughout. Further, the call in test [3], in test [4] and in test [5] was inactive.

With `Oc1ccc(OCc2ccccc2)cc1`, the Potency result in test [1], in test [2], in test [6], in test [7], in test [8] and in test [9] was “inactive” in each case. Besides, the Potency result in test [10], in test [11], in [12], in [13] and in test [14] was “inactive” throughout. Also, the call in [3], in test [4] and in test [5] was inactive. Besides, the Potency in test [15] was 4.24 µM (active) and inactive.

As to `CC(C)Cc1ccccc1`, the Potency entry in test [1], in [2], in [6], in test [7], in [8] and in test [9] was “inactive” in each case. The Potency result in test [10], in test [11], in [12], in [13], in test [14] and in [15] was “inactive” each time. For the same compound, the compound was classed as inactive in test [3], in test [4] and in test [5].

Turning to `C=C(C)C(=O)OCCCCCC`, the Potency entry in test [1], in test [2], in [6], in [7], in test [9] and in test [10] was “inactive” each time. Moreover, the Potency result in test [11], in [12], in test [13], in test [14] and in test [15] was “inactive” each time. For the same compound, the result in test [3], in test [4] and in test [5] was inactive.

Regarding `CC[Si](OC(C)=O)(OC(C)=O)OC(C)=O`, the Potency entry in [1], in test [2], in [6], in test [7], in test [8] and in [9] was “inactive” each time. The Potency result in [10], in test [11], in test [12] and in test [13] was “inactive” each time. Further, the result in test [3], in [4] and in test [5] was inactive.

For the compound `Cc1ccc(N)c(S(=O)(=O)O)c1`, the Potency result in [1], in test [2], in test [6], in test [7], in test [8] and in test [9] was “inactive” throughout. Further, the Potency entry in test [10], in test [11], in [12], in test [13], in test [14] and in test [15] was “inactive” in each case. Also, the call in test [3], in [4] and in [5] was inactive.

Turning to `Oc1c(Cl)cc(Cl)c(Cl)c1Cl`, the Potency entry in test [1], in [6], in [7], in test [9], in test [10] and in test [11] was “inactive” throughout. Further, the Potency entry in test [13], in test [14] and in [15] was “inactive” throughout. In addition, the outcome in [3], in test [4] and in test [5] was inactive. Besides, the Potency in [12] is 15.2 µM (active) and 13.8 µM (active).

Regarding `Nc1c(S(=O)(=O)O)cc(Br)c2c1C(=O)c1ccccc1C2=O`, the Potency result in [1], in test [2], in test [6], in test [7], in test [8] and in [9] was “inactive” each time. Moreover, the Potency result in [10], in test [12], in test [13], in [14] and in test [15] was “inactive” throughout. Besides, the call in test [3], in test [4] and in test [5] was inactive.
